DT40 TDP1 CPT = qHTS for Inhibitors of human tyrosyl-DNA phosphodiesterase 1 (TDP1): qHTS in cells in presence of CPT; AID 686979, 2013; 420,000 compounds, 12% hits; Potency, µM (series often up to 46.2 µM), without a hit: at the top dose activity change, negative = growth inhibition, actives largely listed as inhibitors; chicken DT40 Tdp1-/-;hTDP1 cells + 20 nM CPT, ATP luminescence, 48 h; also: potency is read from the fitted curve at half-maximal effect; nearly all actives have a fitted effect of over 55% in size
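Chicken DT40 Tdp1-/- cells complemented with human TDP1, 400 cells/well, exposed to compounds plus 20 nM camptothecin for at least 48 h at 37 C; viability read as ATP content by CellTiter-Glo luminescence.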
TDP1 inh = qHTS Assay for Inhibitors of Tyrosyl-DNA Phosphodiesterase (TDP1); 350,000 compounds, 0.28% hits; Potency, µM (top dose mostly 130 µM), without a hit: top-dose activity change, negative = inhibition, usual class: inhibitors; recombinant TDP1, AlphaScreen DNA substrate cleavage; AID 485290, 2010; also: potency is read from the fitted curve at half-maximal effect; nearly all actives have a fitted effect of over 40% in size
Target sequence (Q9NUW8 whole entry, looked up): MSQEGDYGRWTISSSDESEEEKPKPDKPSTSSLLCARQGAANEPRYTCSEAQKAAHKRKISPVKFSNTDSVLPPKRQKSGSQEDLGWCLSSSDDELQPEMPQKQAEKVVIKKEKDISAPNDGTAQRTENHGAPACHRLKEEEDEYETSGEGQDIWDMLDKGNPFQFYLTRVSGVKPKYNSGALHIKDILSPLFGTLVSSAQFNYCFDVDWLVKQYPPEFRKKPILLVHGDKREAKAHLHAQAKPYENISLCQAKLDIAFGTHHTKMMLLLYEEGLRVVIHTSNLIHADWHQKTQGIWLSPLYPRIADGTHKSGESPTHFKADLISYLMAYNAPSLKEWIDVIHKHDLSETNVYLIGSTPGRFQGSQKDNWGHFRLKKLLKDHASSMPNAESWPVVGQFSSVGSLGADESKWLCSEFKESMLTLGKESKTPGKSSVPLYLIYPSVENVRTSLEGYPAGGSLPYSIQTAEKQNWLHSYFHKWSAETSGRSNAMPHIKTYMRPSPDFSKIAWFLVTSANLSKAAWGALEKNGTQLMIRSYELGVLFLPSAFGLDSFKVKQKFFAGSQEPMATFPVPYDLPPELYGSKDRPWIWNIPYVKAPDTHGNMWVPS
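Recombinant human Tdp1 (E. coli-expressed, 1 nM final) preincubated with compounds 15 min at room temperature, then 5'-biotin/3'-phosphotyrosine-FITC DNA substrate (15 nM final) added for 5 min. AlphaScreen beads (10 ug/ml final) added 10 min; cleavage lowers signal.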
Giardia kill = Small Molecules that selectively kill Giardia lamblia: qHTS | Giardia lamblia trophozoite viability | activity change, % at 7.66 µM, hits read low | 340,000 compounds, 0.15% hits; in the data active = activity change below about -80%; inconclusive = between about -30% and that limit;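 also: parasites exposed to compound for two days anaerobically before the ATP read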
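Anaerobic 48 hrs incubation at 37 deg C of 100 trophozoites/well with test compounds; ATPLite 1-Step luminescence, 15-30 min RT, reports cellular ATP as viability.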
ELG1 repair inh = qHTS screen for small molecules that inhibit ELG1-dependent DNA repair in human embryonic kidney (HEK293T) cells expressing luciferase-tagged ELG1. HEK293T ELG1-luciferase reporter, luminescence, 16 h; DNA damage induced by 5-fluorouridine. 330,000 compounds, 2.3% hits. AID 504467, 2011. Potency, µM (top dose mostly 46.1 µM), without a hit: at the top dose activity change, negative = inhibition, most hits filed as inhibitors; also: potency is read from the fitted curve at half-maximal effect; nearly all actives have a fitted effect of over 55% in size
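Cells (2,000 per well) received 5-fluorouridine plus test compound or DMSO and were incubated 16 hr at 37 °C, 5% CO2. Luciferase activity was read by luminescence 30 min after ONE-Glo addition; signal suppression marked inhibition of damage-induced ELG1 function.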
IL-1B inflam inh = qHTS for Inhibitors of Inflammasome Signaling: IL-1-beta AlphaLISA Primary Screen | THP-1 LPS/ATP IL-1B secretion, AlphaLISA, 16 h; active compounds read low | activity change, % at 57.5 µM | 360,000 compounds, 4.7% hits | AID 743279, 2014; in the data active = activity change below about -50%; inconclusive = mostly about -30% to -49%
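THP-1 cells pretreated 1 hr with compounds (up to 57.5 uM final), then stimulated with LPS (250 ng/mL final) plus ATP (1.25 mM final); secreted IL-1B measured by AlphaLISA after 16 hr, decreased signal indicating inhibition.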
TDP1 cell noCPT = qHTS for Inhibitors of human tyrosyl-DNA phosphodiesterase 1 (TDP1): qHTS in cells in absence of CPT; DT40 Tdp1-/- hTDP1 cells, no CPT, ATP luminescence, 48 h; Potency, µM (highest dose often 46.2 µM), without a hit: at the highest dose activity change, negative = growth inhibition, hits mostly inhibitors; 420,000 compounds, 15% hits; AID 686978, 2013; also: potency is read from the fitted curve at half-maximal effect; nearly all actives have a fitted effect of over 55% in size
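DT40 Tdp1-/-;hTDP1 cells, no CPT (DMSO vehicle only), 400 cells/well; compounds pin-transferred; ≥48 hr, 37 °C; CellTiter-Glo 30 min RT dark, luminescence read.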
Numbers without * were called inactive; ? = inconclusive; . = no result shown; [ ] = remark or other dose. Most compounds without a hit are left out; they make up all but 19% or so of the library. Unless noted, calls follow the shape of the dose curve; as a rule, active = well fitted curve in the direction sought with a large enough effect; inconclusive = small, poorly fitted or top-dose-only effect, or another doubt; inactive = no such curve, though single readings can be large; an effect the other way counts as inactive or inconclusive. % is scaled to controls: 0 for no effect and ±100 for the full control effect.

SMILES	DT40 TDP1 CPT	TDP1 inh	Giardia kill	ELG1 repair inh	IL-1B inflam inh	TDP1 cell noCPT
Cc1ccc(C(=O)NC(=S)NNS(=O)(=O)c2ccc(C)cc2)cc1	-20.4%	10.5%	3.2	3.6%	16.2	5.1%
CN(C(=O)CCN1C(=O)/C(=C/c2ccc(F)cc2)SC1=S)C1CCS(=O)(=O)C1 (stereo not given)	20.6µM*	.	.	.	-23.2	20.6µM*
C=CCc1cccc(C=Nc2c[nH]c(=O)[nH]c2=O)c1O	18.4µM*	.	-4.0	-6.6%	12.4	-6.0%
C=C1[C@@H]2C[C@]3(C(CC2=O)[C@]24C5C[C@H]3[C@H]2N(CC)C[C@]5(C)CC[C@@H]4O)[C@@H]1O (stereo not given in full)	.	8.2%	.	.	.	.
Cc1ccc([C@H]2N[C@]3(CCCN(Cc4ccc(C(F)(F)F)cc4)C3=O)[C@H]3C(=O)N(Cc4ccccc4)C(=O)[C@@H]23)cc1	23.1µM*	.	.	.	-70.4*	?
c1ccc2c(CNC3CCCCCC3)c[nH]c2c1	3.26µM*	7.0%	3.5	-3.9%	-70.1*	7.31µM*
COc1ccc(NC2=NCCCS2)cc1OC	14.4%	.	4.4	21.7%	14.5	-2.3%
CCN1C[C@]2(C)CC[C@H](O)[C@@]34[C@@H]5C[C@@H]6[C@@H](OC)C[C@@](O)(C5[C@H]6O)[C@@H](C[C@@H]23)[C@@H]14	.	0.8%	.	.	.	.
O=C1NC(=O)N(c2ccccc2)C(=O)/C1=C\C=C\c1ccccc1	2.06µM*	2.9%	-6.5	?	-98.2*	2.59µM*
c1cnc(OCCN2CC2)cn1	8.2µM*	.	-13.4	.	-1.6	13µM*
O=[N+]([O-])O[C@H]1CO[C@H]2[C@H]1OC[C@@H]2O[N+](=O)[O-]	.	3.0%[56.1 µM]	.	.	.	.
NC(=O)c1sc2nc3c(c(-c4cccs4)c2c1N)CCCC3	.	.	.	2.31µM*	.	.
Cc1cccc(C)c1-n1nnnc1C(c1ccnc2ccccc12)N1CCC2(CC1)C(=O)NCN2c1ccccc1 (stereo not given)	23.1µM*	.	.	.	?	14.6µM*
CC1CC(C)CC(C)C(O)C(C#N)=CC=CCC(C2CCCC2C(=O)O)OC(=O)CC(O)C(C)C1 (stereo not given)	0.0082µM*	.	?	.	-103.2*	0.103µM*
C/C=C(\C)C(=O)N[C@@H](c1ccccc1)[C@@H](O)C(=O)O[C@H]1C[C@@]2(O)[C@@H](OC(=O)c3ccccc3)C3[C@](C)(C(=O)[C@H](OC(C)=O)C(=C1C)C2(C)C)[C@H](O)C[C@H]1OC[C@@]31OC(C)=O (stereo not given in full)	0.13µM*	.	?	?	41.3	0.164µM*
CC1CCN(C(=O)C2CCN(c3nnc(-n4cccc4)s3)CC2)CC1	-28.4%	2.7%	9.8	-22.5%	0.0	?
Cc1c(Cl)ccc2sc(N3CCN(C(=O)CCS(=O)(=O)c4ccc(F)cc4)CC3)nc12	0.581µM*	7.8%	.	.	.	0.461µM*
CNC(=O)[C@H]1C[C@@H]1[C@H](NP(=O)(c1ccccc1)c1ccccc1)c1ccccc1	.	5.7%	.	.	.	.
CCCCCCCCCc1ccc(O)cc1	?	8.9%[56.1 µM]	.	.	.	-12.3%
O=C(CCC(=O)N1CC2C[C@@H](C1)Cn1c2cccc1=O)NCCc1ccccc1	6.2%	.	-8.5	9.8%	1.1	4.7%
Cc1ccccc1-n1c(/C=C/c2ccc(O)cc2)nc2ccccc2c1=O	9.2µM*	0.4%[12.3 µM]	.	.	.	5.8µM*
Cc1ccc(CN(C)C(=O)c2cccc(S(=O)(=O)N3CCN(c4ccccc4)CC3)c2)cc1	?	.	3.2	.	?	14.6µM*
CC(Cc1ccccc1Sc1ccccc1O)N(C)C (stereo not given)	?	-1.8%	-11.8	-4.1%	-5.8	11.6µM*
CC(C)c1ccc(OCC(=O)N2CCN(CCc3ccncc3)CC2)cc1	-4.7%	1.6%	.	.	.	-22.8%

Bioassay records deposited in PubChem by National Center for Advancing Translational Sciences (NCATS).
